Several values for one entry are separate records, joined by “and”; a condition that tells them apart may be missing. Equal entries are not always repeated. Activity calls are given as the source filed them. The calls were made as follows: active = hit-call score of the fitted dose curve at least 0.9, where 1 is the maximum; inactive = score below 0.9.
Read-out: Insulin-like growth factor-binding protein 1 (IGFBP1), IGFBP1 (gene 3484)
Assay: LTEA_HepaRG_IGFBP1: Life Technologies and Expression Analysis (LTEA) Assay for Insulin-like growth factor-binding protein 1 (IGFBP1) using HepaRG (AID 2283508)
Conditions: mRNA level, 48 h; actives raise or lower the signal
Procedure: LTEA_HepaRG is a cell based, multiplexed-readout assay that uses HepaRG, a human liver cell line, with measurements taken at 48 hours after chemical dosing on a 96-well plate.LTEA_HepaRG_IGFBP1 is one of 102 assay component(s) measured in the LTEA HepaRG cell culture assay. It is a marker of Cell proliferation, survival, death.Data from the assay component LTEA_HepaRG_IGFBP1 was analyzed into 1 endpoint. This assay endpoint, LTEA_HepaRG_IGFBP1, was analyzed with bidirectional fitting relative to DMSO as the negative control and baseline of activity. Using a type of inducible reporter, measures of mRNA induction for gain or loss-of-signal activity can be used to understand regulation of transcription factor activity. To generalize the intended target to other relatable targets, this assay endpoint is annotated to the transporter intended target family, where the subfamily is hormone carrier protein.
A total of 1060 chemcials from the ToxCast library were tested in eight-point concentration-response experiments. Cell culture and cytotoxicity assays were conducted at Thermo Fisher Scientific's Custom Services facility (Madison, WI). A single lot of human HepaRG cells (Thermo Fisher Scientific, Frederick, MD) was used for the cell culture experiments. 96-well format collagen type I coated plates of human HepaRG cells were prepared using established methods. Briefly, cryopreserved HepaRG cells were thawed, plated at a density of approximately 100,000 cells/well in HepaRG Thaw, Plate, and General Purpose media (HPRG770, Thermo Fisher Scientific), and incubated for 48 hours. 0.5% DMSO was selected as vehicle control to balance the requisite need of DMSO in HepaRG cultures to maintain differentiation (for example, baseline metabolism, proportions of hepatocytes vs. cholangiocytes), while enabling further hepatic receptor pathway activation (for example, PXR and CAR) in response to chemical exposure. 48 hours after plating, the culture medium was replaced with HepaRG Serum-Free Incudtion Media. Cells were exposed to each test chemical in duplicate and maintained in CO2 incubators for another 48 hours. Chemical plates were thawed to room temperature and 200x concentrations of treatment groups were prepared. 8-point conentration-reponse curves were made with the highest exposure at 100 uM, followed by half-log dilutions, all in 0.5% DMSO. Each test plate contained variouse controls, induction positive controls (1mM phenobarbital), cytotoxicity positive controls ([…] aflatoxin B1), vehicle controls (0.5% DMSO), and total lysis controls (0.5% DMSO). Cell morphology images were taken using an Essen IncuCyte FLR automated microscope, with six 96-well plates imaged in about 24 minutes. Images were captured and exported and JPEG files. Spent culture media was transfered to black-well plates for the LDH assay, and remaining media was sorted at -80 C for later use. Cells were treated with RLT buffer and frozen until shipped for gene expression analysis. Total RNA was isolated from the cell suspension in 75 uL of Buffer RLT (Qiagen, Germantown, MD 20874) by Quintiles/Expression Analysis (Durham, NC) using a custom isolation procedure. Total RNA from each plate well was transferred to a preamplification plate. Fluidigm's 96.96 Dynamic ArrayTM (Fluidigm, Amsterdam, the Netherlands) technology was used for gene expression analyses by quantitative reverse transcription polymerase chain reaction (qRT-PCR, performed by Quintiles/Expression Analysis, Durham, NC)89. Standard TaqManTM Assays (Applied Biosystems/ThermoFisher Scientific, Foster City, CA) were used to assess the expression of 93 genes selected based on their selectivity and sensitivity to important hepatic receptors known to be modulated by environmental chemicals; importance in human hepatocyte functionality; and hepatotoxicity. […]

SMILES | outcome | AC50
C=CCC1=C(C)C(OC(=O)C2C(C=C(C)C)C2(C)C)CC1=O (stereo not given) | inactive | 
CCCCNC(=O)OCC#CI | inactive | 
CCCCNC(=O)n1c(NC(=O)OC)nc2ccccc21 | inactive | 
CCOc1cc(Oc2ccc(C(F)(F)F)cc2Cl)ccc1[N+](=O)[O-] |  | 68.8 µM (active)
COc1ccc(C(c2ccc(OC)cc2)C(Cl)(Cl)Cl)cc1 |  | 72.3 µM (active)
N#Cc1cc(Br)c(O)c(Br)c1 |  | 19.3 µM (active)
CC(C)(C)c1ccc(CSc2cnn(C(C)(C)C)c(=O)c2Cl)cc1 |  | 3.43 µM (active)
CC(C)C1(C)N=C(c2nc3ccccc3cc2C(=O)O)NC1=O (stereo not given) | inactive | 
CCNc1nc(Cl)nc(NC(C)C)n1 | inactive | 
CCCCOC(=O)c1ccccc1C(=O)OCCCC | inactive | 
CC(C)Oc1cc(-n2nc(C(C)(C)C)oc2=O)c(Cl)cc1Cl |  | 76.8 µM (active)
Cc1ccc(-c2c(Cl)nc(C#N)n2S(=O)(=O)N(C)C)cc1 |  | 13.6 µM (active)
COP(N)(=O)SC (stereo not given) | inactive | 
COP(=S)(OC)Oc1nc(Cl)c(Cl)cc1Cl | inactive | 
COC(=O)c1ccccc1C(=O)OC | inactive | 
C=CC1(C)OC(=O)N(c2cc(Cl)cc(Cl)c2)C1=O (stereo not given) | inactive | 
CCc1nn(C)c(C(=O)NCc2ccc(C(C)(C)C)cc2)c1Cl |  | 2.34 µM (active)
Cc1c(F)c(F)c(COC(=O)C2C(/C=C(\Cl)C(F)(F)F)C2(C)C)c(F)c1F (stereo not given) | inactive | 
CC1=C(C(=O)Nc2ccccc2)SCCO1 | inactive | 
CC1COC(Cn2cncn2)(c2ccc(Oc3ccc(Cl)cc3)cc2Cl)O1 (stereo not given) |  | 19 µM (active)

SMILES | outcome | AC50
COC(=O)C(C)Oc1ccc(Oc2ccc(Cl)cc2Cl)cc1 (stereo not given) | inactive | 
C#CCOS(=O)OC1CCCCC1Oc1ccc(C(C)(C)C)cc1 (stereo not given) |  | 14.6 µM (active)
COc1cnc(OC)n2nc(NS(=O)(=O)c3c(OCC(F)F)cccc3C(F)(F)F)nc12 | inactive | 
CCOC(=O)C(Cl)Cc1cc(-n2nc(C)n(C(F)F)c2=O)c(F)cc1Cl (stereo not given) | inactive | 
COc1nc(NC(C)C)nc(NC(C)C)n1 | inactive | 
CON(C)C(=O)Nc1ccc(Cl)c(Cl)c1 |  | 50 µM (active)
CS/C(C)=N/OC(=O)N(C)SN(C)C(=O)O/N=C(\C)SC | inactive | 
CCOC(=O)CC(SP(=S)(OC)OC)C(=O)OCC (stereo not given) | inactive | 
COC(=O)N(OC)c1ccccc1COc1ccn(-c2ccc(Cl)cc2)n1 |  | 64.3 µM (active)
CC(Oc1ccc(Cl)cc1Cl)C(=O)O (stereo not given) | inactive | 
O=C(Nc1ccccc1)Nc1ccnc(Cl)c1 |  | 63.4 µM (active)
CN(C)C(=S)SSC(=S)N(C)C | inactive | 
N#CC(CCc1ccc(Cl)cc1)(Cn1cncn1)c1ccccc1 (stereo not given) |  | 74.4 µM (active)
CCCCC(CC)COC(=O)c1ccccc1C(=O)OCC(CC)CCCC (stereo not given) | inactive | 
CNC(=S)S | inactive | 
CCCN(CCC)c1c([N+](=O)[O-])cc(S(N)(=O)=O)cc1[N+](=O)[O-] |  | 92.9 µM (active) and 36.6 µM (active) and 78.9 µM (active)
CCOP(=S)(OCC)SCn1c(=O)oc2cc(Cl)ccc21 | inactive | 
CO/C=C(/C(=O)OC)c1ccccc1Oc1cc(Oc2ccccc2C#N)ncn1 |  | 63.6 µM (active) and 72.5 µM (active) and 76.7 µM (active)
C=CCC1=C(C)[C@@H](OC(=O)[C@@H]2[C@@H](C=C(C)C)C2(C)C)CC1=O | inactive | 
COC(=O)C=C(C)OP(=O)(OC)OC | inactive | 
